LGR2 antag – Drosophila LGR2 receptor signaling inhibition | HEK293 LGR2, CRE-luciferase, bursicon-stimulated, 4 h | inhibition, % at 9.99 µM | 380,000 tested, 0.35% active | AID 720647;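 active = drop in luminescence signal, shown as inhibition above about 50% in the replicate tests, limit read from the data, passing the limit was not always enough; inconclusive = probably only some replicates passing the limit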;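 note: agonist challenge used bursicon conditioned medium at about half maximal strength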
TROY signal inh – inhibitors of TROY-dependent NF-kB signaling; 360,000 tested, 0.98% active; inhibition, % at 10 µM; Q293 LMP1-TROYcd NF-kB luciferase reporter, 4 h; AID 1347056;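 active = compounds whose plate-normalised and pattern-corrected inhibition of the luciferase reporter signal at the single screening dose is 50% or more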
LMP1 NFkB inh – inhibitors of Epstein-Barr LMP1-induced NF-kappaB reporter. AID 504558. 350,000 tested, 0.69% active. inhibition, % at 12.5 µM. LMP1-induced NF-kappaB luciferase reporter cells, luminescence; in the data active = inhibition above about 41%; inconclusive = no clear call, values can overlap the other calls;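 note: 0% = neutral control wells and 100% = reference inhibitor control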
TWEAK-Fn14 inh – blocks TWEAK-Fn14 interaction in a reporter cell assay | AID 1159606 | 360,000 tested, 2% active | inhibition, % at 10 µM | TWEAK-stimulated Fn14 reporter cells, luciferase luminescence, 8 h; in the data active = inhibition above about 50%
HSF-1 act – increases HSF-1 driven luciferase reporter signal; activation, % at 9 µM; NIH3T3-HGL HSF-1 luciferase reporter, MG132, 8 h; 100% = twice DMSO control signal; AID 504408; 300,000 tested, 1.7% active;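 active = mean replicate activation of at least 50% with a set share of replicates each reaching 50%; inconclusive = only one of those two conditions met; inactive = mean below 50% and too few replicates reaching it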;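 note: 0% = median of the neutral control wells and 100% = twice that signal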
HSF1 inhib – HSF1 inhibition; NIH3T3-HGL HSE-luciferase, MG132-induced, luminescence 8 h; stronger effect = lower value; activity change, negative = inhibition, % at 7.5 µM (by protocol); 300,000 tested, 0.77% active;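 active = more than half of replicate wells show activity change below -50%, luminescence cut by over half; inconclusive = some wells, but at most half, below -50%; inactive = no replicate well below -50%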;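 note: luciferase reports HSF-1 transcriptional activity via heat shock element; 0% = median of DMSO wells and -100% = zero luminescence signal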
* = called active by the depositor; ? = inconclusive; / = no result given. In the library only some 3.6% were active in any assay of this set; here they are far more common.

SMILES	LGR2 antag	TROY signal inh	LMP1 NFkB inh	TWEAK-Fn14 inh	HSF-1 act	HSF1 inhib
COc1cc(/C=N/NC(=O)c2nnn(-c3nonc3N)c2C(C)C)ccc1OCc1ccccc1	-3	37	-4	62*	43	25
O=C(CSc1nc2ccccc2s1)N/N=C/c1ccccc1C(=O)O	11	82*	-11	89*	-62	-63*
COc1ccc(-c2csc(Nc3cc(C)ccn3)n2)cc1OC	-75	-24	-7	9	-1	-1
C/C=C/c1ccc([C@@H]2[C@@H](CO)N(C(C)=O)[C@@H]2CN(CC)C(=O)CN(C)C)cc1	-2	/	/	/	/	/
Cn1c(-c2ccccc2)cnc1SCC(=O)N1CCCc2ccccc21	9	-19	-1	-8	67*	17
O=C(Nc1ccc(Br)cn1)c1ccc(Br)s1	-105	-46	-7	9	70*	37
CCC(=O)N(C)C[C@H]1Oc2cc(-c3ccc(C)cc3)ccc2S(=O)(=O)N([C@@H](C)CO)C[C@@H]1C	10	/	/	/	/	/
CCCN(C)C[C@H]1OCCCC[C@H](C)Oc2ccc(N(C)C)cc2C(=O)N([C@@H](C)CO)C[C@H]1C	8	/	/	/	/	/
O=C(NNc1nc2c(F)cc(F)cc2s1)C1COc2ccccc2O1 (configuration not stated)	14	-17	0	-13	-4	-2
O=C(O)CSc1ncnc2scc(-c3ccccc3)c12	12	22	0	12	-23	-11
CC(=O)NC1=C(Nc2ccc(N(C)C)cc2)C(=O)c2ccccc2C1=O	-22	24	-7	43	33	12
Cc1ccc(-c2cc(C(F)(F)F)c(C#N)c(SCC(=O)O)n2)cc1	5	5	2	11	58*	35
O=[N+]([O-])c1ccc(-c2cnc(SCc3ccccc3Cl)[nH]2)cc1	/	-19	-14	-34	56*	24
CC1CN(C(=O)/C=C/c2ccc([N+](=O)[O-])s2)CC(C)O1 (configuration not stated)	20	-9	-42	22	/	/
CC(=Nc1ccc(Br)cc1)c1sc2ccccc2c1O	-50	-10	-41	-28	60*	42
O=C(CSCc1ccc(Br)cc1)N1CCCC1	8	-16	0	-7	57*	15
Cc1cc(/C([O-])=C(/C(=S)Nc2ccc(F)cc2)[n+]2ccccc2)c(C)n1-c1ccc(F)cc1	/	-57	-6	-7	7	-1
O=C(C=Cc1ccccc1Cl)c1ccccc1	-43	-46	-13	-3	/	/
Cc1ccc(C2CN=NC23CCc2ccccc2C3=O)cc1 (configuration not stated)	/	49	5	55*	12	5
Cc1ccc(C(=O)/C=C/Nc2ccccc2C(N)=O)cc1	/	-49	16	58*	42	21
COc1ccccc1S(=O)(=O)N[C@H]1CC[C@@H](CC(=O)NCc2cc(F)cc(F)c2)O[C@@H]1CO	-9	/	/	/	/	/
CC(/C=N/n1c(-c2cccnc2)n[nH]c1=S)=C\c1ccccc1	/	19	4	6	11	-4
CC1(C)CC(NC(=O)COc2ccccc2Cl)CC(C)(C)N1	-2	75*	5	78*	-68	-65*
O/N=C/c1ccccc1OCc1ccccc1F	-16	-60	1	-12	19	11
CC(C)(C)C1CCc2c(sc(NC(=O)C3CC=CCC3C(=O)O)c2C#N)C1 (configuration not stated)	7	56*	-5	27	5	1
SMILES	LGR2 antag	TROY signal inh	LMP1 NFkB inh	TWEAK-Fn14 inh	HSF-1 act	HSF1 inhib
COc1ccc(S(=O)(=O)Nc2ccc3c(c2)CC(=O)N([C@H](C)CO)C[C@H](C)[C@H](CN(C)C(=O)Nc2ccc(F)cc2)O3)cc1	3	/	/	/	/	/
O=C(NC[C@H]1[C@H](c2ccccc2)[C@H](CO)N1Cc1ccccn1)C1CCC1	-1	/	/	/	/	/
CO[C@H]1CN(C)C(=O)c2cc(NS(=O)(=O)c3ccccc3)ccc2OC[C@@H](C)N(Cc2ccccn2)C[C@H]1C	0	/	/	/	/	/
Cc1ccc(S(=O)(=O)Nc2ccc3c(c2)C(=O)N([C@@H](C)CO)C[C@@H](C)[C@H](CN(C)S(=O)(=O)c2cn(C)cn2)OCCCC[C@@H](C)O3)cc1	17	/	/	/	/	/
C/C(=N/Nc1ncc(Br)cn1)c1ccc(Br)cc1	-9	-42	-1	-34	8	9
Cc1cc(C)c(NN=c2c(=O)c3ccccc3c2=O)c(C)c1	-18	-56	-21	6	67*	25
COc1ccc(-c2nc3c(s2)CN(S(C)(=O)=O)CC3)cc1OC	5	-19	3	-14	-3	-2
Cc1ccc(O)c(NC(=O)CSc2ccc(Cl)cc2)c1	-33	0	5	-4	162*	112
COc1ccc(N2C(=O)C(Cl)=C(Oc3cccc(OC)c3)C2=O)cc1	/	-6	-4	1	136*	70
O=C(C[C@@H]1C=C[C@H](NS(=O)(=O)c2ccc(F)cc2)[C@@H](CO)O1)NC1CCCCC1	-7	/	/	/	/	/
C/C(=N\NC(=O)c1ccco1)c1ccc(NC(=O)c2ccccc2)cc1	-20	-35	-14	-26	94*	47
COCC#Cc1ccc2c(c1)O[C@H](CN(C)S(=O)(=O)c1cccc(F)c1)[C@@H](C)CN([C@@H](C)CO)S2(=O)=O	6	/	/	/	/	/
COCc1cc(S(=O)c2ccc(Cl)cc2)nc(C)n1 (configuration not stated)	19	-2	6	64*	8	0
CN(CC(=O)Nc1ccc(Br)cc1)Cc1ccccc1	-48	-17	-6	-31	19	4
O=C(COC(=O)/C=C/c1ccc([N+](=O)[O-])cc1)NCc1ccco1	-22	18	19	2	0	-4
COCc1cc(CN2CCCC(C(=O)Nc3ccc(-c4ccco4)cc3)C2)ccc1OC (configuration not stated)	0	-10	-2	-19	64*	19
CC(C)(C)C(=O)Nc1sc2c(c1C#N)CCN(Cc1ccccc1)C2	16	-4	-5	0	57*	18
CC(C)(C)NC(=S)N1CCC(C(=O)c2ccc(Cl)cc2)CC1	-3	-18	42*	11	-17	-5
Cn1c(=Nc2ccccc2)sc2ccccc21	-33	-93	-6	-6	7	-1
COc1ccccc1NC(=O)Nc1ccc2c(c1)C(=O)N(C)C[C@@H](OC)[C@H](C)CN[C@@H](C)CO2	15	/	/	/	/	/
O=C(C[C@@H]1CC[C@@H]2[C@H](COC[C@H](O)CN2S(=O)(=O)c2ccccc2)O1)NCc1ccc2c(c1)OCO2	10	/	/	/	/	/
Oc1ccc(C[C@H]2CN([C@@H](Cc3ccc(O)cc3)CN3CCC[C@@H]3CN3C(=S)NC[C@@H]3Cc3ccccc3)C(=S)N2CCc2ccccc2)cc1	23	19	/	11	/	/

High-throughput results as filed in PubChem BioAssay.
